# Assay results from PubChem BioAssay (NCATS).
# Records with an inconclusive call do not appear. Values without a mark were called inactive. Activity calls are given as the source filed them. Calls follow the shape of the dose curve; as a rule, active = well fitted curve in the direction sought with a large enough effect in the signal ratio, with a control signal flat (not every such curve was filed as active); inconclusive = small, poorly fitted or top-dose-only effect, or effect the other way, or a change in a side signal; inactive = no such curve, though single readings can be large or run the other way; the % refers to the signal ratio.
# Biological target: Peroxisome proliferator-activated receptor gamma (Homo sapiens) (UniProt P37231)
# Assay: qHTS assay for small molecule agonists of peroxisome proliferator-activated receptor gamma signaling (AID 588536)
# Conditions: HEK293 PPARg-UAS-bla, beta-lactamase ratio, 16 h, percent of rosiglitazone response, DMSO as zero; series mostly up to 76.7 µM; activation: at the top concentration
# Source text: NIH Chemical Genomics Center [NCGC] U.S. Environmental Protection Agency [EPA] National Institutes of Environmental Health Sciences [NIEHS] National Toxicology Program [NTP] NCGC Assay Overview The Peroxisome proliferator-activated receptors (PPARs) are lipid-activated transcription factors of the nuclear receptor superfamily with three distinct subtypes namely PPAR alpha, PPAR delta (also called PPAR beta) and PPAR gamma. All these subtypes heterodimerizes with Retinoid X receptor (RXR) and these heterodimers regulate transcription of various genes. PPAR-gamma (glitazone receptor) agonists have been used in the treatment of type 2 diabetes and dyslipidaemia. It is involved in the regulation of glucose and lipid metabolism. PPAR-gamma activates certain genes like Paraoxonase 1 which is responsible for hydrolyzing organophosphates. PPAR-gamma agonists may also be therapeutically important in the treatment of coronary artery disease, obesity and cancer and atherosclerosis.
# NCGC Assay Protocol Summary Using a beta-lactamase reporter-gene under control of Peroxisome Proliferator-Activated-gamma (PPAR-gamma) response element, a cell-based assay [GeneBLAzer PPAR-gamma-UAS-bla assay developed by Invitrogen] was used to measure PPAR-gamma ligands signaling. GeneBLAzer PPAR-gamma-UAS-bla-HEK293 cells were used with assay medium containing 1% charcoal/dextran treated FBS. The assay was performed in clear bottom black Greiner 1536-well plates. Rosiglitazone was used in the screen as the positive control. Library compounds were measured for their ability to stimulate the reporter gene activity. Compounds were screened in a titration series in 1536-well format. The fluorescence intensity (405 nm excitation, 460/530 nm emission) was measured using an EnVision plate reader. Data was normalized relative to Rosiglitazone control (2 uM, 100%), and DMSO only wells (basal, 0%). Concentration-response titration points for each compound were fitted to the Hill equation yielding concentrations of half-maximal stimulation (EC50) and maximal response (efficacy) values. qHTS protocol for PPAR-gamma beta-lactamase assay in agonist mode [Step] [Parameter] [Value] [Description] 1. Reagent; 6 uL; 3000 cells/well 2. Incubation; 37 C for 6 - 6.5 hrs 3. Compounds; 23 nL; 0.59 nM to 92 uM 4. Controls (Rosiglitazone); 23 nL, - One column with dose response, start 19 uM, 1:3 dilutions in duplicates - Final concentrations of 2 uM and 0.5 uM in two columns 5. Incubation; 37 C for 16 hrs 6. Detection reagent; 1 uL of CCF4-dye 7. Incubation; RT for 2 hrs 8. Detection; Fluorescence; Envision plate reader
# Chain of Peroxisome proliferator-activated receptor gamma (Homo sapiens) (P37231 whole entry, looked up): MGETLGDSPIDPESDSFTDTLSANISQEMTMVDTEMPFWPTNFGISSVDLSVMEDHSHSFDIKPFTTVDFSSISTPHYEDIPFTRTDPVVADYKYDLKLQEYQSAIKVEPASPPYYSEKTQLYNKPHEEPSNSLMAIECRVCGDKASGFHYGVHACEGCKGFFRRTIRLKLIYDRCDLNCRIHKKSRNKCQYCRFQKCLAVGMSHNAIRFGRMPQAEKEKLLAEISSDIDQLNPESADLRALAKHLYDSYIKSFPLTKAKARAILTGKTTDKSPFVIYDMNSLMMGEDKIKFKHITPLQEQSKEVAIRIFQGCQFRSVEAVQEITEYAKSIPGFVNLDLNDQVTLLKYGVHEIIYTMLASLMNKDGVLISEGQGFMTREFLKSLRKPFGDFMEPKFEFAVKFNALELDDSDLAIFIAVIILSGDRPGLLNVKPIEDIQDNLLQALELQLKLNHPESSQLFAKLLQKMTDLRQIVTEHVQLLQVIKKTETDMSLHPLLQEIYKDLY
Compound,activation,outcome
Cc1ccc(C(C)(C)C)cc1,-2.78%,–
Cc1cccc(Br)c1,-1.74%,–
Nc1cccc([N+](=O)[O-])c1,-0.55%,–
C1CCCC1,2.78%,–
O=C(Cl)c1ccccc1[N+](=O)[O-],3.06%,–
NC(=O)c1cccc([N+](=O)[O-])c1,0.915%,–
CCCCC(CC)COCC1CO1 (stereo not given),0.543%,–
NS(=O)(=O)O,0.149%,–
Cc1ccc(C)c([N+](=O)[O-])c1,2.98%,–
CN(C)CCCNCCCN,-0.286%,–
CCCC=O,7.49%,–
CCOC(=O)OCC,1.23%,–
Cc1cccc2cccnc12,1.43%,–
O=[N+]([O-])c1cccc(Cl)c1,2.06%,–
CCCCCCCCN,3.09%,–
CCCCCCCCC,-0.795%,–
Cc1cccc(C)c1[N+](=O)[O-],–,inactive
NC(=S)NNC(N)=S,–,inactive
C=C(C)C(=O)OCCCCCC,2.69%,–
Cc1ccc(S(=O)(=O)NC2CCCCC2)cc1,-2.52%,–

Compound,activation,outcome
O=C(O)c1ccccc1[N+](=O)[O-],4.83%,–
CCCCOCCOCCSC#N,5.85%,–
Cc1ccc2cccnc2c1,-0.233%,–
CC(=O)Nc1ccc(C)cc1,-1.55%,–
Cc1cccc(C(=O)O)c1[N+](=O)[O-],4.59%,–
O=C(O)c1c(Cl)cccc1Cl,4.32%,–
CO[Si](CCCNCCC[Si](OC)(OC)OC)(OC)OC,-1.39%,–
CC(C)=CCC/C(C)=C/C=O,–,inactive
OC(CCl)CCl,1.55%,–
CCN(C(=O)N(CC)c1ccccc1)c1ccccc1,-1.13%,–
CC(C)N=C=NC(C)C,6.87%,–
CCOCCO,-1.16%,–
Cc1ccc2c(c1[N+](=O)[O-])C(=O)c1ccccc1C2=O,4.77%,–
CCC(C)(C)C(=O)O,1.75%,–
C(=C/c1ccccc1)/c1ccccc1,-0.194%,–
CCCCC(C=O)CC (stereo not given),-2.38%,–
CC1(N)CCC(C(C)(C)N)CC1 (stereo not given),-0.365%,–
CCCCCNCCCCC,–,inactive
Cc1cc(C)cc(N)c1,0.791%,–
CC(=O)c1ccccn1,0.92%,–
